Records with an inconclusive call do not appear. Calls of active or inactive are those of the source. Unless noted, calls follow the shape of the dose curve; as a rule, active = well fitted curve in the direction sought with a large enough effect; inconclusive = small, poorly fitted or top-dose-only effect, or another doubt; inactive = no such curve, though single readings can be large; an effect the other way counts as inactive or inconclusive.
Assays:
[1] = target: T1, Tyrosine-protein phosphatase non-receptor type substrate 1 (Homo sapiens) + Leukocyte surface antigen CD47 (Homo sapiens) (UniProt P78324+Q08722); test: CD47-SIRPalpha protein protein interaction - LANCE assay qHTS validation (AID 1347057; active = well fitted curve in the direction sought with a large enough effect in the signal ratio, with a control signal flat, not every such curve was filed as active; the % refers to the signal ratio); conditions: Recombinant CD47-His / biotin-SIRPalpha, TR-FRET ratio; series mostly up to 38.3 µM
Outline: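 Inhibition of soluble CD47/SIRPalpha ectodomain association by titrated compounds, measured as 665/615 nm time-resolved FRET ratio after sequential 30 min room-temperature incubations.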

[2] = target: T1, Tyrosine-protein phosphatase non-receptor type substrate 1 (Homo sapiens) + Leukocyte surface antigen CD47 (Homo sapiens); test: CD47-SIRPalpha protein protein interaction - HTRF assay qHTS validation (AID 1347058; active = well fitted curve in the direction sought with a large enough effect in the signal ratio, not every such curve was filed as active; the % refers to the signal ratio); conditions: TR-FRET HTRF CD47-His / biotin-SIRPalpha binding, ratio 665/615; series mostly up to 38.3 µM
Outline: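 Soluble extracellular domains (6His-CD47, Avi-tag-biotinylated SIRPalpha) in PBS pH 7.4 with 0.05% IGEPAL CA-630. Compounds were preincubated 30 min at RT with CD47 and anti-His-Eu, then SIRPalpha and SAV-XL665 were added. TR-FRET 665/615 ratio.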

[3] = target: T1, Tyrosine-protein phosphatase non-receptor type substrate 1 (Homo sapiens) + Leukocyte surface antigen CD47 (Homo sapiens); test: CD47-SIRPalpha protein protein interaction - Alpha assay qHTS validation (AID 1347059); conditions: AlphaScreen CD47-His/biotin-SIRPalpha binding, LOPAC; series mostly up to 38.3 µM;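 also: bead proximity luminescence from CD47 binding SIRPalpha after compound preincubation with SIRPalpha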
Excerpt: SIRPalpha is a myeloid cell expressed immunomodulatory receptor that binds the tumor expressed immune checkpoint CD47. Therapeutic disruption of this interaction leads to immune-mediated tumor rejection. This assay was used to quantitate CD47-SIRPalpha binding biochemically and evaluate chemical libraries for novel CD47-SIRPalpha inhibitors. To recapitulate the biological interaction of CD47 and SIRPalpha, we designed expression constructs to produce their recombinant, soluble, extracellular interaction domains. CD47 was produced with an N-terminal 6His tag. SIRPalpha was produced with an N-terminal Avi-Tag for site-specific biotin incorporation. The CD47-SIRPalpha interaction was measured by AlphaScreen using affinity tag linked reagents (Ni-NTA acceptor bead and streptavidin donor bead). SIRPalpha without biotin incorporation was used as a positive control inhibitor.
PROTOCOL TABLE (as described by Miller, T. et al. 2019)
SEQUENCE No. (e.g., 1, 2, 3, etc.); […] (e.g., Cells, Incubation, Reagent, etc.); VALUE and DESCRIPTION.
1a. Reagent. 2 uL SIRPalpha-biotin (25 nM) added to respective wells in Assay buffer; white/solid bottom high base, med bind 1536-well plates (Greiner 789075)
1b. Reagent. 2 uL Assay buffer negative control for background fluorescence
2. Reagent. 23 nL library compounds (7-pt, 1:4 intraplate titration series) or DMSO control transferred by Pin Tool
3. Centrifuge. […]

[4] = target: Parathyroid hormone/parathyroid hormone-related peptide receptor (Homo sapiens) (UniProt Q03431); test: qHTS for PTHR1 Agonists: Optimization Screen against the NCGC LOPAC library (AID 1347079); conditions: HEK293 GP2 PTHR1 GloSensor cAMP luminescence, 1 h; series mostly up to 57.1 µM;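 also: GloSensor cAMP luminescence in HEK-293 GP2 cells expressing human PTHR1 with IBMX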
Outline: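 Signal increase flags agonism. GP2 cells, derived from HEK-293, express human PTHR1 and a GloSensor cAMP construct.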

[5] = qHTS of pediatric cancer cell lines to identify multiple opportunities for drug repurposing: Primary screen for TC32 cells (AID 1347089); conditions: TC32 Ewing sarcoma viability, CellTiter-Glo luminescence, 48 h; series mostly up to 45.8 µM; also: nearly all actives have a fitted effect of over 60% in size
Excerpt: Drug repurposing or repositioning has been offered as a strategy for drug development in oncology programs. This approach has special potential for childhood cancers and other rare or orphan diseases, where the expected return on new drug development has been a disincentive to pharmaceuticals.
In this project we exploit the poly-pharmacology of drugs to discover new indications via phenotypic screening of a panel of 19 well-characterized cell lines derived from solid tumors seen in children and adolescents. The goal is to identify approved drugs with previously unrecognized anticancer properties that has the potential to reveal new mechanisms and biological processes involved in carcinogenesis or drug resistance. We employed a titration-based paradigm (quantitative high-throughput screening or qHTS), where all compounds were tested at multiple concentrations for their effect on cell viability. […] We screened the NIH Chemical Genomics Center (NCGC) Pharmaceutical Collection (NPC) and Mechanism Interrogation Plate (MIPE) small molecule collections of approved and investigational compounds against these cell lines; and measured metabolically active cells after 48 hours of compound treatment as a proxy for cell viability. […]
[1] Shen, M et al. Quantitative high-throughput phenotypic screening of pediatric cancer cell lines identifies multiple opportunities for drug repurposing. […]

[6] = qHTS of pediatric cancer cell lines to identify multiple opportunities for drug repurposing: Primary screen for DAOY cells (AID 1347090); conditions: DAOY medulloblastoma viability, CellTiter-Glo luminescence, 48 h; series mostly up to 46 µM; also: nearly all actives have a fitted effect of over 55% in size
Outline: (§1)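 Eight- or eleven-point concentration series, 48 h treatment at 37 degrees C in growth media; readout CellTiter-Glo luminescence. Potency and efficacy were taken from the concentration-response curves.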

[7] = qHTS of pediatric cancer cell lines to identify multiple opportunities for drug repurposing: Primary screen for SJ-GBM2 cells (AID 1347091); conditions: SJ-GBM2 viability, CellTiter-Glo luminescence, 48 h; series mostly up to 46 µM
Outline: as §1

[8] = qHTS of pediatric cancer cell lines to identify multiple opportunities for drug repurposing: Primary screen for A673 cells (AID 1347092); conditions: A673 Ewing sarcoma viability, CellTiter-Glo ATP luminescence, 48 h; series mostly up to 46 µM; also: nearly all actives have a fitted effect of over 45% in size
Outline: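 A673 cells (500-1,000 cells/well) were treated 48 hours at 37 degrees C with compounds at 11-point (0.78 nM to 46 µM) or 8-point (0.59 nM to 46 µM) dilutions. Viability read by CellTiter-Glo luminescence; concentration-response curves fitted.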

[9] = qHTS of pediatric cancer cell lines to identify multiple opportunities for drug repurposing: Primary screen for SK-N-MC cells (AID 1347093); conditions: SK-N-MC viability, CellTiter-Glo luminescence, 48 h; series mostly up to 46 µM
Outline: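 Metabolically active cells were quantified by ATP-dependent luminescence (CellTiter-Glo, 15 min at room temperature) following 48 h treatment. Cells had been plated at 500-1,000 per well and settled for 5 h beforehand.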

[10] = qHTS of pediatric cancer cell lines to identify multiple opportunities for drug repurposing: Primary screen for BT-37 cells (AID 1347094); conditions: BT-37 viability, CellTiter-Glo luminescence, 48 h; series mostly up to 57.3 µM
Outline: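 Following a 5-hour attachment period, cells at 500-1,000/well received compounds and were cultured for 48 hours. CellTiter-Glo was added and luminescence read to estimate viable, metabolically active cells.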

Measured: outcome

T1 sequence (P78324 whole entry, looked up, the tested form may be a part): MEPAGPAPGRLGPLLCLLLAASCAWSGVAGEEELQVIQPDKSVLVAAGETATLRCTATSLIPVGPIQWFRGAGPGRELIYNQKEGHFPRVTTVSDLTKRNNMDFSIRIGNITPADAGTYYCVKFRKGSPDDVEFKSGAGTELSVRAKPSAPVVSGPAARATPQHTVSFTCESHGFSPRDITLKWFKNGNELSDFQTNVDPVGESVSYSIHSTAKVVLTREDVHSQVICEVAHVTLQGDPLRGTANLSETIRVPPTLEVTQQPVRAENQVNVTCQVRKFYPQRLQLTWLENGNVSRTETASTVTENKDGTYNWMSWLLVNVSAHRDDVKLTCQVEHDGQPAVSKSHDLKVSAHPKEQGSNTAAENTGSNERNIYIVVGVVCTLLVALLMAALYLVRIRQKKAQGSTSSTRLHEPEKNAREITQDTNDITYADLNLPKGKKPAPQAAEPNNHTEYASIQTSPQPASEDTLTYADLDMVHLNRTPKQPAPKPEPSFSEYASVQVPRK
T1 sequence (Q08722 whole entry, looked up, the tested form may be a part): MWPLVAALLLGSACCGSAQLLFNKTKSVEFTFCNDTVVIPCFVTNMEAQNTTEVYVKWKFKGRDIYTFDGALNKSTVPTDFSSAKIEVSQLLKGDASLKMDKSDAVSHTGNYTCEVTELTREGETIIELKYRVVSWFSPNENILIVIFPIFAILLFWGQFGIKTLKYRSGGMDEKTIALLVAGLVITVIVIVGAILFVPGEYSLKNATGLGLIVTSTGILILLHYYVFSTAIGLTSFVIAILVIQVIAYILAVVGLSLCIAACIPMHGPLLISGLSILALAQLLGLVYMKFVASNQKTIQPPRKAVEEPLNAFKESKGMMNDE
Chain of Parathyroid hormone/parathyroid hormone-related peptide receptor (Homo sapiens) (Q03431 whole entry, looked up): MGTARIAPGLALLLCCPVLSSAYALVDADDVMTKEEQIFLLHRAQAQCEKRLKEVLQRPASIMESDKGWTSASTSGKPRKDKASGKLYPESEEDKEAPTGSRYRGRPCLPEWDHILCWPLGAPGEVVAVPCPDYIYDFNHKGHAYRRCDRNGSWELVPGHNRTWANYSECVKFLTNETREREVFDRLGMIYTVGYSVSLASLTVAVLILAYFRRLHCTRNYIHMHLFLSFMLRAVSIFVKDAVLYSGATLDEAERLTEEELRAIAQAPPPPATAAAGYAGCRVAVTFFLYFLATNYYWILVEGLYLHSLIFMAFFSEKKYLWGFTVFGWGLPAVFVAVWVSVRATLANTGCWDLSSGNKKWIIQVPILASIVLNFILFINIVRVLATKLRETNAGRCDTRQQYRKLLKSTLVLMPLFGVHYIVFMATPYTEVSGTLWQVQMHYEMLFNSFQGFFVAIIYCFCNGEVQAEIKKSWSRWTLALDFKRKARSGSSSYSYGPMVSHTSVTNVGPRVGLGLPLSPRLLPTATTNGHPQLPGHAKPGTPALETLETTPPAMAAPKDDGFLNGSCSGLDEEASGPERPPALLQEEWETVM

CN1Cc2c(N)cccc2C(c2ccccc2)C1 (stereo unspecified)
inactive: all assays above

CC(=O)OC(C)OC(=O)C(C)c1ccc(-c2ccccc2)c(F)c1 (stereo unspecified)
inactive: [5] | [6] | [7] | [8] | [9] | [10]

From PubChem BioAssay (NCATS)
